Laboratory results: PubChem BioAssay AID602440 (Sanford-Burnham Center for Chemical Genomics, 2012)
The whole screen tested about 360,000 compounds, of which about 2,300 (0.64%) were called active. This excerpt belongs to a sample that is enriched for actives. Values without a mark were called inactive. Rule as the data show it: active = inhibition mostly above about 40% (no sharp cut-off); inactive = mostly below about 27%.

Biological target: Sentrin-specific protease 8 (Homo sapiens) (UniProt Q96LD8)
Test: human SENP8 protease inhibitors, primary screen, biochemical, fluorescence, Nedd8 protein substrate, uHTS (AID 602440)
Conditions: recombinant SENP8, Nedd8 substrate fluorescence; at 20 µM; stronger effect = higher value

Sentrin-specific protease 8 (Homo sapiens), sequence (Q96LD8 whole entry, looked up): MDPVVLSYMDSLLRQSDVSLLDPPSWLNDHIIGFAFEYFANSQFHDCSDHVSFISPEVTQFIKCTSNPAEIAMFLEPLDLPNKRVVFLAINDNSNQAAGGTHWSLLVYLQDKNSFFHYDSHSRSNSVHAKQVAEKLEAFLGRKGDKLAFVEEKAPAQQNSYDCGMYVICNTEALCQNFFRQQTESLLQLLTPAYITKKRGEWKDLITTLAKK

SMILES | inhibition
CCCOc1cccc(C(=O)Nc2ccccc2C(=O)N2CCN(C)CC2)c1 | 4.7%
CN(C)S(=O)(=O)c1cc(C(=O)Nc2ccn(C)n2)c(Cl)cc1Cl | 19.3%
CN(C(=O)CN1C(=O)/C(=C/c2ccc(Cl)cc2)SC1=S)C1CCS(=O)(=O)C1 (configuration not stated) | 23.9%
Cc1cc(NC(=O)CN2C(=O)NC(CCc3ccccc3)C2=O)no1 (configuration not stated) | 12.2%
COc1cc(CN2CCCN(C)CC2)c([N+](=O)[O-])cc1OC | 11.8%
N#Cc1cccc(NC(=O)c2cc(C3CCCCN3C(=O)CCc3ccccc3)on2)c1 (configuration not stated) | 8.1%
O=C1NC(c2ccccc2)CCC1(Cl)Cl (configuration not stated) | 14.1%
CCc1cc2c(SCC(=O)Nc3ncc(Cl)c(C)c3Cl)ncnc2s1 | -2.9%
CCCCn1c(N)c(N(CC(C)C)C(=O)c2ccc(Br)o2)c(=O)[nH]c1=O | -3.8%
Cc1c(NC(=O)Nc2cccc([N+](=O)[O-])c2)c(=O)n(-c2ccccc2)n1C | 9.3%
CCOC(=O)N1CCN(C(=O)C[C@@H]2C[C@@]3(C(=O)OC)CC(C)(C)CC=C3N(Cc3ccco3)C2=O)CC1 | 26.3%
CCOCCCn1c(SCC(=O)Nc2cc(OC)ccc2OC)nc2ccccc2c1=O | -19.4%
COc1ccc(CNC(=O)CN(C(=O)c2csnn2)c2cnc3ccccc3c2)cc1 | -222%
O=C1CC(Cc2ccc(Cl)cc2)C(=O)N1c1cc(Cl)ccn1 (configuration not stated) | 9.6%
COC(=O)Cn1c(=NC(=O)c2cc(OC)c(OC)c(OC)c2)sc2cc(OC)ccc21 | -398%
COc1ccc2c(c1)C(C)=CC(C)(C)N2C(=O)Nc1ccccc1 | -486%
CC(OC(=O)Cc1ccc(F)cc1)C(=O)N1CCc2ccccc21 (configuration not stated) | -2.8%
Cc1ccc(S(=O)(=O)NC(=O)COc2ccccc2C)cc1 | 12.8%
O=C(NC1CCN(S(=O)(=O)c2ccc(F)cc2)CC1)c1ccccc1 | 15.3%
Cc1ccc(S(=O)(=O)N[C@H](CO)C(C)C)cc1 | 11.7%
Cc1ccc(NC(=O)CCN2C(=O)c3ccccc3C2=O)cc1C | 14.4%
CC1(C)Cc2cccc(OCC(N)=O)c2O1 | 20.9%

SMILES | inhibition
CS(=O)(=O)N(CC(=O)N1CCc2ccccc2C1)c1ccc(Br)cc1 | 6.5%
CCN(CC(=O)NC(C)C)C(=O)c1cc(S(=O)(=O)N2CCCCC2)ccc1N1CCCCC1 | 2.8%
Cc1ccc(CNC(=O)C2(C(F)(F)F)C/C(=C\Cc3ccccc3)CCCO2)o1 (configuration not stated) | 12.6%
COc1ccccc1CNC(=O)COC(=O)c1sc(C)nc1C | 17.6%
O=C(O)CC1S/C(=N\N=C/c2ccccc2O)N(c2ccc(O)cc2)C1=O (configuration not stated) | -14.4%
CCCC1CCC(=NNC(=S)NCCc2ccccc2)CC1 (configuration not stated) | 45.2% (active)
NNC(=O)CNC(c1ccccc1)c1cc(Cl)ccc1NC(=O)c1ccccc1 (configuration not stated) | 2.6%
COc1cc2[nH]c(=S)n(Cc3ccc(C)o3)c(=O)c2cc1OC | 20%
COc1ccc(C(C(=O)NC2CCCCC2)N(C(=O)Cc2c[nH]c3ccccc23)c2ccccc2)cc1OC (configuration not stated) | -12.6%
Cc1cc(C)nc(N2C(=O)CC(Cc3ccccc3)C2=O)n1 (configuration not stated) | 2.8%
COC(=O)C(C)n1cnc2c(nnn2-c2ccc(F)cc2)c1=O (configuration not stated) | 4.4%
Cc1nc2ccccc2c(=O)n1-c1ccc(NS(=O)(=O)c2ccc(F)cc2F)cc1 | 5.4%
CN1C(=O)/C(=C/C=C2\SCCN2C)OC1=S | 43.8% (active)
CCn1c(O)c(N=NC2=NC(=O)CS2)c2cc(C)ccc21 | 46.9% (active)
Cc1cccc(S(=O)(=O)N(C)C[C@H]2OCc3cnnn3CCCC(=O)N([C@@H](C)CO)C[C@H]2C)c1 | 14.1%
COc1ccc(C(=O)N(CCN2CCOCC2)CC(=O)NC2CCCC2)cc1OC | -1.7%
Cc1ccc(Cl)c(OCC(=O)N2CCc3ccccc3C2)c1 | 20.7%
Cc1oc2c(c1C(=O)N1CCOCC1)C(=O)c1ccccc1C2=O | 61.3% (active)
Cc1cccc(OCC(=O)NC(=S)Nc2ccccc2N2CCOCC2)c1 | 43.3% (active)
O=C(Nc1ccccc1C(F)(F)F)N1CCCC1c1cccnc1 (configuration not stated) | 6.2%
CCN1C(=O)[C@@H]2[C@@H](c3ccc(-c4ccccc4)cc3)N3CCCC[C@@]3(C(=O)OC)[C@@H]2C1=O | 3.1%
OC1CSc2nc3ccccc3n2C1 (configuration not stated) | 9.1%

SMILES | inhibition
COc1cccc(-c2nn(-c3ccccc3)cc2/C=C(\C#N)C(=O)NCCCn2ccnc2)c1 | -266%
COc1ccccc1C(=O)NC(=S)Nc1ccc(N2CCOCC2)cc1 | 14.8%
N#Cc1ccc(C(C(=O)NCc2ccccc2)n2c(=O)c(-c3ccco3)nc3ccccc32)cc1 (configuration not stated) | -432%
CCOC(=O)C1CCCN(C(=O)c2ccc(C)c(F)c2)CC1 (configuration not stated) | 40.6% (active)
CCCCN(CC(=O)NC(C)(C)C)C(=O)C(=O)Nc1ccc2c(c1)OCCO2 | 17%
CN(C)S(=O)(=O)c1cccc(-c2nn(-c3ccccc3)cc2/C=C2\SC(=S)N(CC(=O)O)C2=O)c1 | 44% (active)
COc1ccc(C2=NOC(C(=O)NCc3ccco3)C2)cc1OC (configuration not stated) | 7.1%
Cc1ccc(NC(=O)COC(=O)CN2CCSC2=O)cc1F | 14.3%
Oc1ccc(N=Cc2sc3ccccc3c2Cl)cc1 | 87.5% (active)
Cc1ccccc1C(=O)NNC(=O)CN1C(=O)c2ccccc2C1=O | 21.1%
Cc1noc(C)c1NC(=O)Nc1ccc2c(c1)C(=O)N([C@H](C)CO)C[C@H](C)[C@@H](CN(C)S(=O)(=O)c1cn(C)cn1)O2 | -6%
CC(=O)Nc1ccc(OCCC[n+]2cccc(C(=O)[O-])c2)cc1 | 7.7%
CC(=O)NS(=O)(=O)c1ccccc1 | 0.5%
CCN(CC)C(=O)CCC(=O)Nc1ccc(C(=O)OC)cc1 | 51.9% (active)
O=C1CC(c2ccccc2)=NN1c1ccc([N+](=O)[O-])cc1 | 71.2% (active)
CCOC(=O)c1ccc(N2C(=O)CC(N(C)Cc3ccccc3)C2=O)cc1 (configuration not stated) | 46.8% (active)
Cc1ccc(S(=O)(=O)N2[C@@H](c3cccc4ccccc34)C(C(=O)O)=C[C@H]2C(C)(C)C)cc1 | 1.1%
CCc1nnc(NC(=O)CSc2nc3ccccc3c(=O)n2CCCOC)s1 | 23.2%
CCc1ccc(C(=O)NC(=S)Nc2ccccc2N2CCOCC2)cc1 | 30.3%
O=P(O)(CP(=O)(c1ccccc1)c1ccccc1)c1ccccc1 | 10.2%
O=C(Nc1ccc(C(=O)O)c(O)c1)c1ccccc1 | 43.3% (active)
O=C(Cc1ccccc1)NC(=S)Nc1ccc(N2CCCCC2)cc1 | 42.1% (active)

SMILES | inhibition
O=C(c1cccc(F)c1)N1CCN(c2ccc([N+](=O)[O-])c3cccnc23)CC1 | 41.3% (active)
Cc1cc([N+](=O)[O-])c(N2CCC[C@@H]2C(=O)O)c([N+](=O)[O-])c1 | 2.1%
COc1ccc(C(=O)OCC(=O)Nc2cc(C)on2)cc1F | 10.9%
Cc1cccc(C)c1NC(=O)C(c1cccc2ccccc12)n1c(=O)c(-c2ccco2)nc2ccccc21 (configuration not stated) | -458%
COc1cccc(N2C(=O)CC(N3CCc4ccccc4C3)C2=O)c1 (configuration not stated) | 11.5%
COC(=O)C1=C(C)NC(=S)NC1c1ccc(OCC(=O)N2CC(C)OC(C)C2)c(OC)c1 (configuration not stated) | 3.3%
CC(C)C(NC(=O)c1c(F)cccc1F)C(=O)NCc1ccncc1 (configuration not stated) | -7.7%
C/C(=N\NC(=O)CCn1nc(C)cc1C)C(C)(C)C | 13.5%
C=CCn1c(SCC(=O)c2ccc(Br)cc2)nnc1C(C)NC(=O)Cc1ccc(OC)cc1 (configuration not stated) | 1.1%
CCN(C(=O)COc1cccnc1[N+](=O)[O-])C1CCS(=O)(=O)C1 (configuration not stated) | 11.8%
Cc1cc(C)c(/C=C2\C(=O)Nc3ccccc32)[nH]1 | 59.5% (active)
CCN(CC)CCOC(=O)c1ccc(NC(=O)CNC(=O)c2ccccc2)cc1 | 7%
CCCCN1CC(N2CCN(Cc3cccc(C)c3)CC2)CS1(=O)=O (configuration not stated) | 12.1%
CC(CCn1cccn1)NC(=O)CCc1nnc(CCc2ccccc2)o1 (configuration not stated) | 7.6%
CCCN=C1NC(=O)C(CC(=O)NCCc2ccc(OC)c(OC)c2)S1 (configuration not stated) | 16.5%
COC(=O)Cn1c2ccc(C)cc2c2nc(C)sc21 | 65.4% (active)
CCCc1ccc(C(=O)COC(=O)CN2C(=O)NC3(CCCCC3C)C2=O)cc1 (configuration not stated) | 9.6%
CCCCNCCS(=O)(=O)NCc1ccccc1 | 61.4% (active)
COc1cc(C(F)(F)F)c(C(=O)N(C)c2ccc(Cl)cc2)cn1 | -0.9%
C[C@H]1CN([C@@H](C)CO)C(=O)CCCn2cc(nn2)CO[C@@H]1CN(C)S(=O)(=O)c1ccc(-c2ccccc2)cc1 | 12.7%
O=C(c1c(F)cccc1Cl)N1CCN(S(=O)(=O)c2ccc3c(c2)OCCCO3)CC1 | 5.8%
